# WRN helicase inh-1 = WRN helicase (human) inhibition | Potency, µM (highest dose often 114 µM), hits mostly inhibitors | Q14191 | WRN helicase unwinding, fluorescent forked duplex, kinetic | 360,000 compounds, 0.46% hits; also: nearly all actives have a fitted effect of over 55% in size
#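 Primary qHTS, 1536-well format. 20 nM WRN + compound, 15 min RT; start with 100 nM forked fluorophore/quencher duplex, 2 mM ATP (final); kinetic read ex 525/em 598 nm.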
# Pol eta inh-1 = DNA polymerase eta (human) inhibition | recombinant Pol eta, fluorescent DNA replication assay | Potency, µM (doses to about 114 µM), hits mostly inhibitors | 390,000 compounds, 1.2% hits | AID 588591
#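 Fluorescent replication assay: 50 nM final substrate added after a 15 min room-temperature compound preincubation with 10 nM enzyme. Signal taken at 0 min and again at 10 min.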
# Pol kappa inh-1 = blocks human DNA polymerase kappa activity. 400,000 compounds, 0.53% hits. Potency, µM (highest dose often 107 µM), most hits filed as inhibitors. purified Pol kappa, fluorescent DNA synthesis assay, 10 min
# Target sequence (Q9UBT6 whole entry, looked up): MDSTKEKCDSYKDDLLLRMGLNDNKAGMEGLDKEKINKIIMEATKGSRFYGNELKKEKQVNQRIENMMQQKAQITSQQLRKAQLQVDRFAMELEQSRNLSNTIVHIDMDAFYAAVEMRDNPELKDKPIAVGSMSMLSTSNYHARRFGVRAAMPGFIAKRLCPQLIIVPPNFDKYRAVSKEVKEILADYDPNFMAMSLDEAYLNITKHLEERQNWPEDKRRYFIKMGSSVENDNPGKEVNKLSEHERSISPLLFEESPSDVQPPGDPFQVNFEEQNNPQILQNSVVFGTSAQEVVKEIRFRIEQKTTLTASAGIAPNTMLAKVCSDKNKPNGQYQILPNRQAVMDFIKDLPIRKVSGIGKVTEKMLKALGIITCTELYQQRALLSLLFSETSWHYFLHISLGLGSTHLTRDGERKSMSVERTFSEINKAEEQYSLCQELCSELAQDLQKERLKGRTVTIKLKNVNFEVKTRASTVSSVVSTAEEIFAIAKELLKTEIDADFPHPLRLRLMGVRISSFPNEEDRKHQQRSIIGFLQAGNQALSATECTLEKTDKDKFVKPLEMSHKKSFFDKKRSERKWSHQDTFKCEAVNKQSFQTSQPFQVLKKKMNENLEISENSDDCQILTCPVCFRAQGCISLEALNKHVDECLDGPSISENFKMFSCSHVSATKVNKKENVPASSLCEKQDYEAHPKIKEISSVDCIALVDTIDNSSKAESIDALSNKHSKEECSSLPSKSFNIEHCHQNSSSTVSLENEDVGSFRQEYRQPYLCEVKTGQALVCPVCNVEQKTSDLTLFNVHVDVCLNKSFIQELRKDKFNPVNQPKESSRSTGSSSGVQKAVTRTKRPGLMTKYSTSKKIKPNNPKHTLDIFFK
#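 Enzyme at 10 nM met test compounds for 15 min at room temperature. Substrate addition (50 nM final) began the reaction, which was monitored by fluorescence at 0 and 10 min.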
# POLB inh = DNA polymerase beta (human) inhibition; Pol beta primer extension/strand displacement, fluorescence kinetic; 340,000 compounds, 1.3% hits; Potency, µM (series often up to 114 µM), usual class: inhibitors; AID 485314
#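 Homogeneous kinetic assay of primer extension and strand displacement by 10 nM Pol beta, preincubated 15 min at room temperature with compound before 50 nM substrate (final) was added. Read at 0 and 10 min; four-parameter Hill fit.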
# Pol iota inh = blocks human DNA polymerase iota activity | Potency, µM (highest dose often 115 µM), actives largely listed as inhibitors | Pol iota fluorescent replication assay, 10 min | Q9UNA4 | 390,000 compounds, 1% hits
#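 Pol iota at 10 nM preincubated 15 min with compounds at room temperature; reaction started with fluorescent substrate, 50 nM final. Fluorescence read kinetically at 0 and 10 min; buffer-only wells as negative control.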
# PI5P4K alpha inh = PI5P4K alpha (human) kinase inhibition; P48426; PI5P4Kalpha enzyme, ADP-Glo luminescence, 60 min; stronger effect = lower value; max response, %; 330,000 compounds, 1.2% hits; active = max response of -50% or lower; inconclusive = between -30% and -50%; inactive = -30% or higher; also: value at the top dose of about 77 µM
#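 Reactions run in 0.038 M HEPES pH 7.4, 0.28 mM EGTA, 0.1% CHAPS and 5% DMSO, with PI5P4Kalpha, substrate, compound and 5 microM ATP final, one hour at room temperature. Readout is ADP-Glo luminescence.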
# TbPGK inh = blocks T. brucei phosphoglycerate kinase; TbPGK coupled GAPDH assay, Kinase-Glo luminescence; AID 686980; 500 compounds, 79% hits; shares compounds with Pol kappa inh-1; Potency, µM (titrated, usually from 57.5 µM), usual class: inhibitors; also: nearly all actives have a fitted effect of over 65% in size
# POLI cherry-pick = Inhibitors of human DNA polymerase iota, confirmation | Potency, µM, hits mostly inhibitors | 1,500 compounds, 77% hits | Pol iota primer extension, TAMRA/BHQ fluorescence | shares compounds with Pol kappa inh-1
# Pol kappa inh-2 = Pol kappa (human) inhibition, cherry-pick confirmation | shares compounds with Pol eta inh-1 | Potency, µM, usual class: inhibitors | AID 720501 | 920 compounds, 76% hits | purified Pol-kappa, fluorescent strand-displacement substrate
# Pol eta inh-2 = confirmation of human DNA polymerase eta inhibitors; shares compounds with Pol eta inh-1; 2,600 compounds, 64% hits; Pol eta primer extension, TAMRA/BHQ fluorescence, 10 min; Potency, µM, most hits filed as inhibitors; AID 720502
# WRN helicase inh-2 = confirmation of human WRN helicase inhibitors | 610 compounds, 63% hits | WRN helicase DNA unwinding, fluorescence kinetic | Potency, µM (series often up to 57.1 µM), most hits filed as inhibitors | shares compounds with WRN helicase inh-1; also: nearly all actives have a fitted effect of over 65% in size
# TO DNA binding = counter-screen for WRN helicase inhibitors: DNA binding. shares compounds with WRN helicase inh-1. thiazole orange DNA binding displacement, fluorescence. Potency, µM (series often up to 57.1 µM), most hits filed as inhibitors. 610 compounds, 10% hits;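 also: drop in dye fluorescence marks compound binding to DNA; nearly all actives have a fitted effect of over 60% in size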
# BLM helicase inh = BLM helicase inhibition, WRN selectivity check; shares compounds with WRN helicase inh-1; Recombinant BLM helicase DNA unwinding, red fluorescence; Potency, µM (highest dose often 57.1 µM), most hits filed as inhibitors; 610 compounds, 60% hits; AID 720503; also: nearly all actives have a fitted effect of over 60% in size
# Hits are given with their value; n = inactive; u = inconclusive; x = no result given; [ ] = remark or other dose. The list is not random: actives were taken first. Their share in the collection is about 2.8%. Unless noted, calls follow the shape of the dose curve; as a rule, active = well fitted curve in the direction sought with a large enough effect; inconclusive = small, poorly fitted or top-dose-only effect, or another doubt; inactive = no such curve, though single readings can be large; an effect the other way counts as inactive or inconclusive.
SMILES,WRN helicase inh-1,Pol eta inh-1,Pol kappa inh-1,POLB inh,Pol iota inh,PI5P4K alpha inh,POLI cherry-pick,Pol eta inh-2,WRN helicase inh-2,TO DNA binding,BLM helicase inh,others
Cc1n[nH]c(=S)n(NC(=O)/C=C/C(=O)Nn2c(=S)[nH]nc(C)c2=O)c1=O,18µM,8.9µM,8.9µM,20µM,u,u,21,9.5,u,n,22µM,TbPGK inh=21µM;Pol kappa inh-2=9.5
CN(CCCNC(=O)c1cc2c(=O)n(C)c3ccccc3c2s1)Cc1ccccc1,x,n,n,u,n,x,x,x,x,x,x,
O=C(CNC(=O)c1cccnc1)c1ccc(F)cc1,x,x,n,x,n,x,x,x,x,x,x,
CCOC(=O)c1c(NC(=O)c2nc(SC(C)C)ncc2Cl)sc2c1CCCC2,x,n,n,n,n,x,x,x,x,x,x,
O=C(Cn1c2ccccc2c(=O)c2ccccc21)N/N=C/c1cc([N+](=O)[O-])ccc1N1CCCCCC1,11µM,2.8µM,n,2.5µM,n,n,u,x,6.1µM,n,1.1µM,
Cc1ccc(S(=O)(=O)N2CCCCC2)cc1NC(=O)Cn1cnnn1,n,n,n,n,n,n,x,x,x,x,x,
O=C1C(Cl)=C(NCCc2ccccc2)C(=O)c2ccccc21,28µM,22µM,n,x,3.5µM,-85,47,48,u,n,17µM,
O=C(CCSCCC(=O)NCc1ccco1)NCc1ccco1,13µM,11µM,u,22µM,n,u,34,27,22µM,n,17µM,
Cc1ccc(NC(=O)CCNS(=O)(=O)c2ccc3c(c2)CCCC(=O)N3)cc1,x,n,n,n,n,x,x,x,x,x,x,
Cc1ccc(C2C=C(c3ccccc3)Nc3nc(NS(=O)(=O)c4ccc(C)cc4)nn32)cc1 (stereo not given),x,u,n,n,n,x,x,x,x,x,x,Pol kappa inh-2=u
CCn1c(C)c(C2=CCN(S(=O)(=O)c3ccc(C)cc3)CC2)c2ccccc21,u,n,n,n,u,n,x,x,u,n,u,
CC1=NOC(=O)/C1=C\c1ccc(-c2ccc(Cl)c(C(=O)O)c2)o1,35µM,4.5µM,35µM,14µM,11µM,u,42,21,19µM,n,27µM,
CN1/C(=C\C(=O)c2ccco2)C(C)(C)c2ccccc21,u,n,n,n,u,x,x,x,n,n,n,
O=C1NN(c2ccc(Cl)c(Cl)c2)C(=O)/C1=C/c1ccc(-c2ccccc2C(=O)O)o1,32µM,20µM,40µM,32µM,5µM,-58,19,30,19µM,n,n,Pol kappa inh-2=17
COc1ccc(CCNC(=O)c2nc(-c3ccc(Cl)cc3)n3c2CCCCC3)c(OC)c1,x,n,n,n,n,x,x,x,x,x,x,
O=C(CCn1ccc2cc(S(=O)(=O)N3CCCC3)ccc21)NCc1ccccc1Br,x,n,n,n,n,x,x,x,x,x,x,
Cc1cc(=O)[nH]c(SCC(=O)NCc2ccco2)n1,19µM,3.2µM,35µM,13µM,8.9µM,n,30,19,u,n,22µM,
